# The entries come from a sample that favours hits as a whole.
# TbREL1 primary: TbREL1 RNA ligase inhibitors, primary screen, biochemical, FRET fluorescence; RNA-editing ligase 1, mitochondrial (Trypanosoma brucei brucei), P86926; TbREL1 RNA ligation; inhibition, % at 9.66 µM; 89,000 compounds, 0.49% hits;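 active = inhibition above the mean inhibition across all screened compounds plus 3 SD, cut at about 11% in these data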;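 note: 0% = plate median of test wells and 100% = NSC42067 control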
# Target sequence (P86926 whole entry, looked up): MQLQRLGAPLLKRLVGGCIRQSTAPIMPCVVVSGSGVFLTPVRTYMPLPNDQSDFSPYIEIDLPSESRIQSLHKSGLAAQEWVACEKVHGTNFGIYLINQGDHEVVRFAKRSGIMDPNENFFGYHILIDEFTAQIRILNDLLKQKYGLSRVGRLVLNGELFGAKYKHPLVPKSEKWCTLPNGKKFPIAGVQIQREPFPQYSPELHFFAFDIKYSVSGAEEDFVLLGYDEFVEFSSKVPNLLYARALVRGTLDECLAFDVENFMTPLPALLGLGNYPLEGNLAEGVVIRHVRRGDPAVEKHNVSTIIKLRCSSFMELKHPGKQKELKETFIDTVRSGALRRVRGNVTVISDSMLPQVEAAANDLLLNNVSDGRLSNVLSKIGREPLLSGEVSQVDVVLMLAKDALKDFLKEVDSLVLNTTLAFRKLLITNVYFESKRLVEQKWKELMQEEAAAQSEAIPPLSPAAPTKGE
# TbREL1 conf: TbREL1 RNA ligase inhibitors, confirmation, biochemical, FRET fluorescence, triplicate | shares compounds with TbREL1 primary | TbREL1 RNA ligation | inhibition, % at 9.66 µM | 390 compounds, 37% hits | AID 1117282, 2014;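 active = mean inhibition across replicates above a set limit taken from the earlier primary screen, cut at about 11% in these data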;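 note: 0% = REL1 with substrate and DMSO and 100% = REL1 plus control inhibitor NSC42067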
# The depositor's hits bear a star; ! = a repeat was not active.
SMILES,TbREL1 primary,others
COc1ccccc1C=C1SC(=S)NC1=O,3,
O=C(Cc1c[nH]c2ccccc12)Nc1ccc(Nc2cccnc2)c(-c2ccc(Cl)c(Cl)c2)c1,0,
Cc1nc(S/C(=C\c2ccc(-c3ccc(C(=O)O)c(Cl)c3)o2)C(=O)O)n[nH]1,58*,TbREL1 conf=23*
COc1cc2c(c(OC)c1OC)C1(CCCCC1)CC2NCC=C(C)C (centres undefined),-2,
COC(=O)C1=C(C)N(Cc2ccccc2C(F)(F)F)C(=NCC2CC2)NC1c1ccc(C(F)(F)F)cc1 (centres undefined),10,
COC(=O)CN(c1cc(Cl)ccc1OC)S(=O)(=O)c1ccc(C)cc1,3,
CCOc1ccccc1OCCN1CCC(Cc2ccccc2)CC1,2,
CCCCC(=O)OCC(=O)Nc1ccc(OC(F)F)cc1,-1,
COCCCNC(=O)C1CCN(S(=O)(=O)c2ccc3[nH]c(=O)oc3c2)CC1,19*,TbREL1 conf=24*
COc1cc(NC(=O)c2ccccc2)c(C)cc1NC(=O)CSc1nnc(-c2ccccc2F)n1-c1ccc(C)cc1,-1,
COc1ccc(CN2C(=O)c3cccnc3C2Nc2cc(Cl)ccc2OC)cc1 (centres undefined),32*,TbREL1 conf=41*
Cc1cccc(-n2c(=O)[nH]c3c(C(N)=O)nc(C(C)C)nc32)c1,0,
C#CCOCCOCCOCCNc1nc(N2CCN(C(=O)Cn3cc(CCCN=C(N)N)nn3)CC2)nc(N2CCN(C(=O)[C@H]([C@@H](C)O)n3cc(CCCCN)nn3)CC2)n1,3,
O=S(=O)(CC1NCCc2ccccc21)NCc1ccccc1 (centres undefined),0,
CCOc1ccc(/C=N/n2c(-c3n[nH]c4c3CCC4)n[nH]c2=S)cc1,-1,
CN(C(=O)c1ccccc1C(=O)OCC(=O)NCc1cccs1)C1CCCCC1,-2,
O=C(CN1CCOCC1)Nc1ccc2c(c1)OCCO2,12*,TbREL1 conf=5
CCSc1nnc(NC(=O)CSC2=NN3CCCC(=O)N=C3S2)s1,15*,TbREL1 conf=1
O=C(NNS(=O)(=O)c1ccc(F)cc1F)C1Cc2c(ccc3ccccc23)O1 (centres undefined),3,
O=c1cc(CN2CCCc3ccccc32)nc2sccn12,3,
O=C1CC(N2CCN(S(=O)(=O)c3ccccc3F)CC2)C(=O)N1c1ccccc1F (centres undefined),11*,TbREL1 conf=-3
COc1ccc(F)c(-c2nc(CN3CCN(C(=O)c4ccco4)CC3)c(C)o2)c1,-3,
O=C1Cc2cc(S(=O)(=O)N3CCN(c4ccc(C(=O)O)cc4)CC3)ccc2N1,4,
CCOc1ccccc1-c1nc(C(N)=O)c2[nH]c(=O)n(-c3ccc(F)cc3)c2n1,0,
CC(C)Oc1ccc(CNCCC2(C(C)C)CCOC(C)(C)C2)cc1 (centres undefined),2,
SMILES,TbREL1 primary,others
Cn1c(=O)oc2cc(S(=O)(=O)N3CCN(CCO)CC3)ccc21,1,
Cn1c(=O)c(=O)n(C)c2cc(S(=O)(=O)N3CCN(CCO)CC3)ccc21,6,
COc1ccc(-c2nn3cnnc3s2)cc1OC,11*,TbREL1 conf=4
CC(=O)NCCNC(=O)C1(C)Cc2c(-c3cccc(C(N)=O)c3)ccnc2O1 (centres undefined),14*,TbREL1 conf=5
CCOC(=O)c1ccc(NC2c3ncccc3C(=O)N2Cc2ccc(F)cc2)cc1 (centres undefined),5,
CC(C)C(C)NC(=O)Cn1cnc2c(oc3ccccc32)c1=O (centres undefined),2,
Nc1[nH]c(C(=O)c2ccccc2)c(-c2ccc(Cl)cc2Cl)c1C(=O)c1cccs1,0,
COC(=O)C1=C(C)N(Cc2ccccc2C(F)(F)F)C(=NCc2ccc(C(F)(F)F)cc2)NC1c1ccc(Cl)cc1 (centres undefined),12*,TbREL1 conf=18*
CS(=O)(=O)N1CCN(S(=O)(=O)c2ccccc2[N+](=O)[O-])CC1,2,
COc1ccccc1CN[C@@H]1CC[C@@]23CCCN2C(=O)CCC[C@H]3C1,2,
Cn1c(N)c(C(=O)CSc2nnc(-c3c[nH]c4ccccc34)n2C2CC2)c(=O)[nH]c1=O,15*,TbREL1 conf=7
COc1ccccc1CNC(=O)COC(=O)CC1CC2CCC1C2 (centres undefined),5,
C[c-]1[c-](C)[c-](C)[c-](C)[c-]1C.[Fe].c1cc2nccc(N3CCCC3)[c-]2c1 (centres undefined),14*,TbREL1 conf=16*!
Nc1ncc(CCN2CCOCC2)c(-c2ccc(F)cc2)n1,15*,TbREL1 conf=2
COC(=O)C1=C(C)N(Cc2ccccc2)C(=S)NC1c1ccc(Cl)cc1 (centres undefined),-8,
NS(=O)(=O)c1ccc(NC(=O)c2cc(=O)c3ccccc3o2)cc1,6,
COC(=O)[C@@H]1[C@H](O[Si](C)(C)C(C)(C)C)[C@H]2O[C@H]2C[C@H]1S(=O)(=O)c1ccccc1,3,
CN(c1cccnc1)c1ccc(NC(=O)Cc2c[nH]c3ccccc23)cc1-c1ccc(F)c(F)c1,5,
CCCCN1CCN(C(=O)C2CCCN(C(=O)c3ccc4c(c3)NC(=O)CS4)C2)CC1 (centres undefined),-1,
COc1ccc(C(=O)OCC(=O)NC2CCCCCC2)c(OC)c1,-2,
O=C(C1CCCN(S(=O)(=O)c2cc(Cl)ccc2Cl)C1)N1CCCCCC1 (centres undefined),-1,
COc1ccccc1N1CCN(C(=O)c2cc3c(C)nn(-c4ccccc4)c3s2)CC1,-2,
O=C(Nc1c(-c2ccc(F)cc2)nc2ncccn12)c1ccccc1,9,
CCCC1CCC2(CC1)CCC2OC(=O)Nc1cccc(C(F)(F)F)c1 (centres undefined),12*,TbREL1 conf=8
O=C(c1cc2cc(Cl)ccc2o1)N1CCCC1,2,
SMILES,TbREL1 primary,others
Cc1ccc(-n2c(SCC(=O)c3ccc(F)cc3)nnc2-c2cccnc2)cc1,1,
COc1ccc(NC(=O)CSc2nnnn2C)cc1S(=O)(=O)N1CCCCC1,2,
O=Cc1cscc1[B-](F)(F)F,1,
O=C(OCc1cn(Cc2ccc(F)cc2)nn1)N1CCCC1,6,
CCOc1ccc(-n2c(SCC(=O)Nc3cccc4ccccc34)nnc2-c2ccccc2)cc1,-2,
Cc1onc(-c2ccccc2)c1-c1n[nH]c(=S)n1-c1ccccc1,26*,TbREL1 conf=-1
COc1ccc(C2C(C(=O)NCc3ccccn3)c3cc(OC)c(OC)cc3C(=O)N2C)cc1 (centres undefined),-1,
COc1ccc(C(=O)OCC(=O)NC23CC4CC(CC(C4)C2)C3)c(OC)c1OC,4,
CCCCCCCCN1C(=O)[C@@H](CC(=O)NCc2ccccc2)C[C@@]2(C(=O)OC)C1=C[C@H](C(C)C)O[C@@H]2C1CC1,5,
CN1CCN(c2ccc(NC(=O)COc3ccccc3Cl)cc2)CC1,0,
CCN(CC)CCn1c(=N)n(CC(O)COc2ccccc2)c2ccccc21 (centres undefined),3,
Cc1cc(C)n2c(SCCN3C(=O)c4ccccc4C3=O)nnc2n1,0,
O=c1c(O[C@H]2O[C@@H](CO)[C@H](O)[C@@H](O)[C@@H]2O)c(-c2ccc(O)cc2)oc2cc(O)cc(O)c12,3,
